ERK AVP inh – vasopressin-driven ERK pathway inhibition; HEK293-V1b, vasopressin-stimulated pERK AlphaScreen; Potency, µM (doses to about 57.5 µM), for the others: at the top dose activity, negative = inhibition, usual class: inhibitors; 72,000 tested, 0.99% active; also: % is scaled to controls: 0 for no effect and ±100 for the full control effect; nearly all actives have a fitted effect of over 55% in size
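HEK293 cells stably expressing V1b receptor, preincubated 30 min at 37 °C with compound, then stimulated 5 min with 25 nM vasopressin. Phospho-ERK by AlphaScreen SureFire after 5 h RT; normalized to DMSO and vasopressin; AC50 by Hill fit.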
Casp1 inh – caspase-1 (human) inhibition, allosteric or competitive. 75,000 tested, 0.03% active. Potency, µM (titrated, usually from 57.5 µM), without a hit: top-dose activity change, negative = inhibition, most hits filed as inhibitors. Caspase-1 enzyme, Ac-WEHD-AFC fluorogenic rate. P29466. AID 900;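 also: plate controls were vehicle for no effect and no substrate for full effect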
Target sequence (P29466 120-297 limits assumed): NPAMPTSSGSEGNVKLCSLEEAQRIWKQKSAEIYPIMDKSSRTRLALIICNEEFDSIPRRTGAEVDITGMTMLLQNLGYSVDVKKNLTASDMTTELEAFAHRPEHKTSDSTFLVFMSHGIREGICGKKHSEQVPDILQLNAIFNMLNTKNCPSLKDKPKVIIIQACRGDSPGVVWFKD
Target sequence (P29466 317-404 limits assumed): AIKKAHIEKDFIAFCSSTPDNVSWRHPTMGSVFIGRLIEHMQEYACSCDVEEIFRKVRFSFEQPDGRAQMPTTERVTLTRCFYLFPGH
Casp7 inh – caspase-7 (human) inhibition, allosteric or competitive; AID 889; recombinant caspase-7, Ac-DEVD-AFC fluorescence rate; Potency, µM (highest dose often 57.5 µM), without a hit: top-dose activity change, negative = inhibition, usual class: inhibitors; 75,000 tested, 0.02% active; P55210; active = well fitted inhibition curve with a large enough effect in the main read-out, with a control signal flat, not every such curve was filed as active; inconclusive = small, poorly fitted or top-dose-only effect, or a change in a side signal; also: % of control where 0% means no effect
Target sequence (P55210 24-198 limits assumed): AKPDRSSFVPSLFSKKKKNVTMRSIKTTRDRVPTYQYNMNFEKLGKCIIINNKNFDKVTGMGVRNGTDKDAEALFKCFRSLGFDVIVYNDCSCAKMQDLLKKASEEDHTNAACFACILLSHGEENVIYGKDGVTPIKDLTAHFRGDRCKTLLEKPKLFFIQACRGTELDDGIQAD
Target sequence (P55210 207-303 limits assumed): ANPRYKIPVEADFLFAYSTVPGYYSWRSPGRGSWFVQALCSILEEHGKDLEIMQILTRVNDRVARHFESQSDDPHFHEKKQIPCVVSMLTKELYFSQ
15-hLO inh – blocks human 15-lipoxygenase activity. 74,000 tested, 1.4% active. P16050. Potency, µM (series often up to 57.1 µM), inactives show top-dose activity change, negative = inhibition, most hits filed as inhibitors. purified 15hLO-1, xylenol orange hydroperoxide absorbance; also: % is scaled to controls: 0 for no effect and ±100 for the full control effect; nearly all actives have a fitted effect of over 55% in size
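Inhibition is scored from a chromogenic endpoint. After 15 min enzyme-compound contact, arachidonic acid (50 uM final) reacts 6 min with 40 nM 15hLO-1 at room temperature, then Fe-XO reagent is added for 30 min and absorbance ratio recorded.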
ALOX15B inhib – 15-hLO-2 (ALOX15B) enzyme inhibition; O15296; purified 15hLO-2, xylenol orange hydroperoxide absorbance; Potency, µM (titrated, usually from 57.1 µM), for the others: at the top dose activity change, negative = inhibition, hits mostly inhibitors; 110,000 tested, 0.56% active; AID 881; also: % is scaled to controls: 0 for no effect and ±100 for the full control effect; nearly all actives have a fitted effect of over 60% in size
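Read-out: hydroperoxide product oxidises ferrous iron, measured as xylenol orange complex via the 573-to-405 nm absorbance ratio after 30 min. Reaction: 50 nM enzyme, 15 min compound preincubation, 45 uM arachidonic acid, 90 min RT, Hepes pH 7.5 with Triton X-100.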
* marks the source's active call; other numbers are inactive results; u = inconclusive; x = not tested or not shown; [ ] = another dose, or the depositor's remark. Most compounds without a hit are left out; they make up all but 1.7% or so of the library. Unless noted, calls follow the shape of the dose curve; as a rule, active = well fitted curve in the direction sought with a large enough effect; inconclusive = small, poorly fitted or top-dose-only effect, or another doubt; inactive = no such curve, though single readings can be large; an effect the other way counts as inactive or inconclusive. Potency is read from the fitted curve at half-maximal effect.

SMILES	ERK AVP inh	Casp1 inh	Casp7 inh	15-hLO inh	ALOX15B inhib
O=C(C1CC(c2ccccc2O)=NO1)N1CCCC1 (stereo unspecified)	u	0.0%	0.0%	20µM*	2.5%
COc1ccc(N2CCN(Cc3cc(=O)oc4c3ccc3ccccc34)CC2)cc1	-9.8%	-1.3%	-0.7%	-3.1%	-6.4%
Cc1cnc(CNc2nc(-c3ccc(C(=O)N(C)C)cc3)nc3ccccc23)cn1	0.8%	-1.1%	0.5%	-3.9%	-2.1%
CCCC(C(=O)NCc1ccco1)N(C(=O)CNS(=O)(=O)c1ccc(Cl)cc1)C1CCCC1 (stereo unspecified)	-4.9%	0.5%	-2.2%	25.1µM*	-2.9%
O=C1CCCC(O)=C1C(C#Cc1ccccc1)C1=C(O)CCCC1=O	-17.6%	-1.2%	0.2%	7.94µM*	u
NC(=O)c1ccc[n+]([C@@H]2OC(COP(=O)([O-])OP(=O)(O)OCC3OC(n4cnc5c(N)ncnc54)C(OP(=O)(O)O)C3O)C(O)C2O)c1 (stereo partly specified)	-3.5%	-3.0%	-4.5%	-6.7%	44.5%
COc1ccccc1/C=C\C=N\n1c(C2CCCCC2)n[nH]c1=S	x	x	x	x	12.6µM*
CCCCCCc1cc2cc(-c3nnc(-c4ccccc4O)o3)c(=O)oc2cc1O	x	x	x	x	25.1µM*
N#CCSc1nc(Nc2ccc3c(c2)OCO3)c2ccccc2n1	31.6µM*	u	-20.7%	u	-3.1%
O=C(CSc1nc(-c2ccccc2)cs1)NC(=O)NCc1ccco1	25.1µM*	-1.4%	-3.4%	-16.2%	x
COc1ccccc1S(=O)(=O)Cc1ccc(C(=O)N2CCN(c3ccc(C)cc3)C(C)C2)o1 (stereo unspecified)	25.1µM*	-3.6%	0.6%	-13.2%	-1.2%
O=C1C2C3C=CC(C3)C2C(=O)N1c1ccccc1 (stereo unspecified)	18.3%	-1.6%	-2.6%	-8.4%	-0.2%
O=C(Nc1ccc(N2CCN(C(=O)c3ccccc3)CC2)c(Cl)c1)c1ccco1	u	-1.5%	-6.4%	-22.6%	-4.7%
CCOC(=O)Cc1csc(NC(=O)NC2(C(F)(F)F)Oc3cc(Cl)c(Cl)cc3O2)n1	x	x	x	x	10µM*
Cc1cccc(OCC(=O)NC(=S)N2CCCc3ccccc32)c1	x	x	x	x	20µM*
COc1cccc(-c2cncnc2NCc2cccnc2)c1	-22.2%	-4.1%	-3.0%	15.8µM*	u
O=c1c(CCc2ccccc2)nc2cnc(N3CCNCC3)nc2n1C1CC1	u	x	u	-0.1%	27.8%
O=C(OC1Cc2c(O)cc(O)cc2OC1c1cc(O)c(O)c(O)c1-c1c(C2Oc3cc(O)cc(O)c3CC2OC(=O)c2cc(O)c(O)c(O)c2)cc(O)c(O)c1O)c1cc(O)c(O)c(O)c1 (stereo unspecified)	-29.9%	0.1%	-18.8%	u	-11.6%
O=C(Nc1ccc2c(c1)OCO2)c1cccc(S(=O)(=O)N2CCCC2)c1	15.8µM*	-0.3%	-1.8%	-19.8%	7.5%[2.29 µM]
CCc1cccc(NC(=O)CCc2nc(-c3cccs3)no2)c1	25.1µM*	-2.1%	-3.0%	-11.5%	-4.7%
O=C(Nc1nc(-c2cccs2)cs1)c1ccc(Cl)cc1	x	x	x	x	7.9%
N#Cc1sc2nc(-c3ccccc3)cc(-c3ccco3)c2c1N	-24.2%	x	25.1µM*	3.98µM*	-12.7%[11.4 µM]
N[C@](CC1c2ccccc2Oc2ccccc21)(C(=O)O)[C@@H]1C[C@@H]1C(=O)O	5.8%	-1.2%	2.0%	-24.5%[25.6 µM]	13.5%
O=C(O[C@@H]1Cc2c(O)cc(O)cc2OC1c1ccc(O)c(O)c1)c1cc(O)c(O)c(O)c1 (stereo partly specified)	-26.9%	-2.5%	-10.7%	6.31µM*	u
COc1ccccc1C(=O)Nc1cc(Cl)ccc1O	x	x	x	x	-8.6%
SMILES	ERK AVP inh	Casp1 inh	Casp7 inh	15-hLO inh	ALOX15B inhib
CCOC(=O)c1sc(=S)n(-c2cc(OC)ccc2OC)c1N	4.8%	0.8%	0.5%	12.6µM*	-13.1%
CCn1c(CSc2nc3ccccc3s2)nc2ccccc21	39.8µM*	u	-30.0%	0.1%[11.4 µM]	20.4%
C=C(C)C1CCC(C)=C1COC(=O)Nc1ccccc1 (stereo unspecified)	x	0.3%	-2.7%	6.31µM*	8.3%
O=C(/C=C/Nc1cccc(O)c1)c1ccccc1	u	u	-23.2%	12.6µM*	3.6%
O=CNc1ncn[nH]1	-2.4%[11.5 µM]	1.1%[11.5 µM]	0.3%[11.5 µM]	-6.6%[11.4 µM]	6.8%[11.4 µM]
O=C(O)c1c(Cl)c(Cl)c(Cl)c(Cl)c1-c1c2cc(I)c(=O)c(I)c-2oc2c(I)c(O)c(I)cc12	x	x	x	x	7.94µM*
Cn1cccc1/C=C1\SC(=O)N(CC(=O)Nc2ccc(Cl)cc2)C1=O	x	x	x	x	-6.0%
Cc1ccc2nc3ccc(N4CCCC4)nn3c(=O)c2c1	6.9%	x	u	25.1µM*	-22.4%
O=C(OCC(=O)N1CCN(C(=O)c2ccco2)CC1)c1cc(-c2ccc(F)cc2)nc2ccccc12	-23.7%	-12.0%	-14.3%	-14.9%	4.3%
c1ccc(-c2csc(-c3nc4ccccc4[nH]3)n2)cc1	1.26µM*	-2.3%	-4.1%	7.94µM*	0.8%
COC(=O)c1cc(OC)c(OC)cc1NC(=O)C1CCC(=O)N1S(=O)(=O)c1ccc(C)cc1 (stereo unspecified)	25.1µM*	0.6%	-1.6%	7.1%	6.0%
CCc1ccc(C(=O)CSc2n[nH]c(-c3ccncc3)n2)cc1	x	x	x	x	24.9%
COc1ccccc1N1CCN(C[C@@H](C(=O)NC(C)(C)C)c2ccccc2)CC1	-4.8%	2.2%	-1.8%	15.8µM*	-4.2%
CCCCCCCCCC(=O)N[C@@H](CN1CCOCC1)[C@@H](O)c1ccccc1	32.6%	1.9%	-1.0%	10.6%	21.6%
CCN1C(=O)[C@H]2[C@H]3[C@H](O)[C@H](O)C/C(=N/OC/C=C(\C)CCC=C(C)C)[C@@H]3CC[C@@H]2C1=O	10.5%[11.5 µM]	-3.2%[11.5 µM]	-1.2%[11.5 µM]	-2.8%[11.4 µM]	x
COc1cc(NC(=O)CCc2nc(-c3cccs3)no2)cc(OC)c1OC	x	x	x	x	16.0%
CCOc1cc(C(=O)Nc2ccc3c(c2)OCO3)ccc1OC(F)F	20µM*	-1.5%	-0.8%	-26.1%	3.8%
O=S(=O)(c1cccc2c(Cl)cccc12)N1CCCNCC1	2.1%	-0.6%	-0.6%	0.9%[25.6 µM]	31.9%
O=C(c1cnccn1)N1CCC2(CC1)CN(C(c1ccccc1)c1ccccc1)C2	-18.1%	-2.9%	-1.1%	0.1%	5.2%
COc1cccc(-c2ccc3ncnc(N4CCOCC4)c3c2)c1	u	-3.5%	-2.1%	18.1%	3.4%
Clc1ccc(C2=Nn3c(nnc3-c3cc(-c4ccccc4)n[nH]3)SC2)cc1	x	x	x	x	-7.4%
O=c1c2ccccc2nc2n1CCC2	29.2%	-3.3%	-2.7%	3.16µM*	-29.9%
OC1c2ccccc2-c2nc3ccccc3cc21 (stereo unspecified)	-23.3%	-0.9%	-3.0%	x	-6.7%
O=C(CN1CCN(c2nc(-c3ccc(Cl)cc3)cs2)CC1)NCc1ccco1	31.6µM*	u	-10.2%	-8.0%	-2.6%[11.4 µM]
CCOc1cccc(CNc2ccc(O)cc2)c1OCc1ccc(Cl)cc1Cl	x	x	x	x	1.58µM*
C=CCn1c(SCC(=O)NCCCC)nc2scc(-c3ccco3)c2c1=O	18.7%	-4.9%	-21.7%	5.01µM*	x

Compound activity deposited in PubChem BioAssay by National Center for Advancing Translational Sciences (NCATS).
